Laboratory results from PubChem BioAssay (Tox21).
A number with no mark means an inactive call. Inconclusive results are not listed. Entries that show only a call come without a potency. Activity calls are given as the source filed them. Unless noted, the call rests on the fitted dose curve; in most records, active means well fitted curve in the direction sought with a large enough effect in the repeat runs; inconclusive means weak or mixed curves; inactive means no such curve, though single readings can be large; an effect the other way counts as inactive or inconclusive.

Assays:
[1] = target: Luciferin 4-monooxygenase (Photinus pyralis) (UniProt P08659); experiment: qHTS assay to identify small molecule inhibitors of firefly luciferase (AID 1224835); further: nearly all actives have a fitted effect of over 25% in size; further: potency means the concentration at half of the fitted maximal effect
In short: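 Biochemical qHTS: compounds run as interplate titrations against purified firefly enzyme, with D-luciferin and ATP each at its KM concentration. Light output recorded by CCD imaging.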

[2] = qHTS assay to identify small molecule agonists of the constitutive androstane receptor (CAR) signaling pathway - cell viability counter screen (AID 1224836); further: nearly all actives have a fitted effect of over 45% in size; further: potency means the concentration at half of the fitted maximal effect
In short: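 Double-stable HepG2 hepatoma cells (hCAR plus CYP2B6-2.2kb) are treated for 23 h at 37 C with test compounds in 15-point concentration series. PK11195 at 0.75 uM final is co-added. Cell viability is quantified by CellTiter-Fluor.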

[3] = qHTS assay to identify small molecule antagonists of the constitutive androstane receptor (CAR) signaling pathway - cell viability counter screen (AID 1224837); further: nearly all actives have a fitted effect of over 45% in size; further: potency means the concentration at half of the fitted maximal effect
In short: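 Cytotoxicity counter-screen: CellTiter-Fluor fluorescence after 23 h compound exposure (15-point qHTS) in double-stable HepG2-CYP2B6-hCAR cells, with 50 nM CITCO added.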

[4] = target: Nuclear receptor subfamily 1 group I member 3 (Homo sapiens) (UniProt Q14994); experiment: qHTS assay to identify small molecule antagonists of the constitutive androstane receptor (CAR) signaling pathway (AID 1224838);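 further: HepG2 cells stably expressing hCAR with CYP2B6 luciferase reporter stimulated by CITCO; nearly all actives have a fitted effect of over 40% in size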; further: potency means the concentration at half of the fitted maximal effect
In short: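 Antagonism measured as luciferase signal (ONE-Glo, 30 min, room temperature) in CAR-stimulated cells: HepG2-CYP2B6-hCAR double-stable line exposed 24 hr at 37 C to compound in a 15-point series plus 50 nM CITCO.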

[5] = target: Nuclear receptor subfamily 1 group I member 3 (Homo sapiens) (UniProt Q14994); experiment: qHTS assay to identify small molecule agonists of the constitutive androstane receptor (CAR) signaling pathway (AID 1224839); further: nearly all actives have a fitted effect of over 15% in size; further: potency means the concentration at half of the fitted maximal effect;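 on activation: HepG2 cells stably carrying human CAR and a CYP2B6 luciferase reporter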
In short: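 Readout: firefly luciferase luminescence via ONE-Glo. System: HepG2 double-stable for hCAR and CYP2B6-2.2kb. Conditions: 15-point compound titration, PK11195 at 0.75 uM final, 24 h incubation.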

[6] = qHTS assay to identify small molecule antagonists of the estrogen related receptor signaling pathway with the pleiotropic PPARgamma coactivator (PGC) from Tox21 10K library - cell viability counter screen (AID 1224840; active means well fitted cell-killing curve with a large enough effect in the repeat runs, not every such curve was filed as active; further: nearly all actives have a fitted effect of over 40% in size)
In short: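 Counter-screen for cytotoxicity: after 17.5 h compound exposure at 37 C, CellTiter-Fluor reagent added to PGC/ERR cells for 30 min and fluorescence read. Cells were seeded at 2,000 per well 6 h before dosing.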

[7] = qHTS assay to identify small molecule agonists of the hypoxia (HIF-1) signaling pathway - cell viability counter screen (AID 1224844; calls by dose curve; further: nearly all actives have a fitted effect of over 50% in size; further: potency means the concentration at half of the fitted maximal effect)
In short: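 Cytotoxicity measured by CellTiter-Glo ATP luminescence in the wells also read for beta-lactamase signal. Cells were HRE-bla ME-180 (2,000/well, 0.5% dialyzed FBS), exposed to compounds for 17 h at 37C.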

[8] = qHTS assay to identify small molecule agonists of H2AX (AID 1224845; active means well fitted activation curve with a large enough effect in the signal ratio in the repeat runs, not every such curve was filed as active; the % refers to the signal ratio)
In short: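 Wild-type CHO-K1 cells, plated overnight, exposed 3hr at 37C to 15 concentrations (0.76% DMSO final). Lysed, then HTRF anti-pH2AX (S139) cryptate and anti-H2AX-d2 antibodies, 24 hr room temperature; 665/620 nm emission read.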

[9] = qHTS assay to identify small molecule agonists of the hypoxia (HIF-1) signaling pathway (AID 1224846; active means well fitted activation curve with a large enough effect in the signal ratio in the repeat runs, not every such curve was filed as active; the % refers to the signal ratio)
In short: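 Compounds added to ME-180 cells carrying hypoxia-response-element beta-lactamase reporter (0.5% dialyzed FBS, 5 h preplating), 17 h at 37C; agonist activity detected by CCF4-AM B/G FRET read-out.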

[10] = qHTS RealTime-Glo MT Cell Viability Assay in HEK293 cells - 32 hour (AID 1224868); further: nearly all actives have a fitted effect of over 50% in size; further: potency means the concentration at half of the fitted maximal effect; on activity change, negative = cytotoxic: top concentration of the series differs between compounds
In short: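 HEK293 cells were seeded at 600 cells/well together with NanoLuc luciferase and cell-permeant prosubstrate, preincubated 5 h at 37 C/5% CO2, then given compound in DMSO by pintool. Luminescence from viable-cell prosubstrate reduction was read repeatedly over 40 h.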

[11] = A CellTox Green Cytotoxicity Assay to monitor cytotoxicity in HEK293 cells - 0 hour (AID 1224869); further: nearly all actives have a fitted effect of over 50% in size
In short: (§1)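 Fluorescence from a DNA-binding dye excluded by viable cells was measured repeatedly in the same HEK293 wells (600 cells/well) during continuous compound exposure at 37 C. Each assay gives one read point: 0, 8, 16, 24, 32 or 40 h.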

[12] = qHTS RealTime-Glo MT Cell Viability Assay in HepG2 cells - 40 hour (AID 1224870); further: nearly all actives have a fitted effect of over 50% in size; further: potency means the concentration at half of the fitted maximal effect
In short: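 HepG2 cells (600/well) mixed with RealTime-Glo MT reagent, settled 5 h at 37 C/5% CO2 before compound addition. Nonlytic NanoLuc luminescence from viable-cell prosubstrate reduction read repeatedly during 40 h treatment at 37 C.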

[13] = A CellTox Green Cytotoxicity Assay to monitor cytotoxicity in HEK293 cells - 40 hour (AID 1224871); further: nearly all actives have a fitted effect of over 45% in size; further: potency means the concentration at half of the fitted maximal effect
In short: as §1

[14] = qHTS assay to identify small molecule antagonists of the estrogen related receptor signaling pathway with the pleiotropic PPARgamma coactivator (PGC) from Tox21 10K library (AID 1224841; call rule not given here; further: potency means the concentration at half of the fitted maximal effect)
In short: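 Luminescence (One-Glo, 30 min at room temperature) after 18 h compound treatment at 37 C of PGC/ERR reporter cells plated at 2,000 cells/well and settled 6 h beforehand.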

[15] = qHTS assay to identify small molecule agonists of the estrogen related receptor signaling pathway with the pleiotropic PPARgamma coactivator (PGC) from Tox21 10K library (AID 1224842); further: nearly all actives have a fitted effect of over 15% in size
In short: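 PGC/ERR reporter cell line, 2,000 cells per well, incubated 6 h at 37 C before 23 nL compound in DMSO was added. After 18 h at 37 C, One-Glo luminescence read following 30 min at room temperature.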

[16] = target: Thyrotropin receptor (Homo sapiens) (UniProt P16473); experiment: qHTS assay to identify small molecule agonists of the thyroid stimulating hormone receptor (TSHR) signaling pathway (AID 1224843; calls by dose curve; further: nearly all actives have a fitted effect of over 45% in size)
In short: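 Agonist-mode screen: TSHR HEK293 cells received test chemicals for half an hour at room temperature, then HTRF cAMP detection reagents for one hour prior to fluorescence measurement. Each chemical ran as a 15-concentration series, triplicated.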

[17] = qHTS assay to identify small molecule agonists of H2AX - cell viability counter screen (AID 1224847; calls by dose curve; further: top concentration of the series differs between compounds; nearly all actives have a fitted effect of over 30% in size)
In short: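 For this counter screen, overnight-attached CHO-K1 cells received test compounds (15 concentrations, 0.76% DMSO final); 3 hr later at 37C, CellTiter-Glo reagent was added and luminescence recorded after 30 min at room temperature.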

[18] = qHTS assay to identify small molecule antagonists of the estrogen related receptor (ERR) signaling pathway from Tox21 library (AID 1224848); further: nearly all actives have a fitted effect of over 50% in size; further: potency means the concentration at half of the fitted maximal effect
In short: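 Quantitative high-throughput format: ERR reporter cells (2,000/well) pre-incubated 6 h, treated 18 h at 37 C with compounds in DMSO alongside positive and negative controls, then read by ONE-Glo luminescence.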

[19] = qHTS assay to identify small molecule agonists of the estrogen related receptor (ERR) signaling pathway from Tox21 library (AID 1224849; calls by dose curve; further: nearly all actives have a fitted effect of over 15% in size); settings: ERR reporter cell line, ONE-Glo luciferase, 18 h; at 92.4 µM (top of the series) unless noted
In short: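 Luminescent agonist read-out (One-Glo, 30-minute room-temperature incubation) following 18-hour compound treatment at 37 C of the ERR cell line, which had been plated 6 hours before dosing.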

[20] = qHTS RealTime-Glo MT Cell Viability Assay in HepG2 cells - 24 hour (AID 1224867); further: nearly all actives have a fitted effect of over 50% in size
In short: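 HepG2 cells were seeded at 600 cells/well together with NanoLuc luciferase and a cell-permeant prosubstrate, preincubated 5 h at 37 C/5% CO2, then pin-dosed with compounds in DMSO. Nonlytic luminescence from viable cells was read at each time point.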

Sequence of Nuclear receptor subfamily 1 group I member 3 (Homo sapiens) (Q14994 whole entry, looked up): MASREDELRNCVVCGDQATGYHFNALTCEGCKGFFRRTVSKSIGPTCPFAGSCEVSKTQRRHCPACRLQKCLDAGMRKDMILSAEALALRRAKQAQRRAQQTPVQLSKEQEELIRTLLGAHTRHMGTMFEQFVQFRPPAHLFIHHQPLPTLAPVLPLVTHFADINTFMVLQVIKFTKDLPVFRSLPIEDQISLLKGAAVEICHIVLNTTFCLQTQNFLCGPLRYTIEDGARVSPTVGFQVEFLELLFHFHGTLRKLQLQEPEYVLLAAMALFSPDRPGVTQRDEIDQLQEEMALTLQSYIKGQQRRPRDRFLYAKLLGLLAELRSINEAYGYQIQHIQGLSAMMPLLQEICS
Sequence of Luciferin 4-monooxygenase (Photinus pyralis) (P08659 whole entry, looked up): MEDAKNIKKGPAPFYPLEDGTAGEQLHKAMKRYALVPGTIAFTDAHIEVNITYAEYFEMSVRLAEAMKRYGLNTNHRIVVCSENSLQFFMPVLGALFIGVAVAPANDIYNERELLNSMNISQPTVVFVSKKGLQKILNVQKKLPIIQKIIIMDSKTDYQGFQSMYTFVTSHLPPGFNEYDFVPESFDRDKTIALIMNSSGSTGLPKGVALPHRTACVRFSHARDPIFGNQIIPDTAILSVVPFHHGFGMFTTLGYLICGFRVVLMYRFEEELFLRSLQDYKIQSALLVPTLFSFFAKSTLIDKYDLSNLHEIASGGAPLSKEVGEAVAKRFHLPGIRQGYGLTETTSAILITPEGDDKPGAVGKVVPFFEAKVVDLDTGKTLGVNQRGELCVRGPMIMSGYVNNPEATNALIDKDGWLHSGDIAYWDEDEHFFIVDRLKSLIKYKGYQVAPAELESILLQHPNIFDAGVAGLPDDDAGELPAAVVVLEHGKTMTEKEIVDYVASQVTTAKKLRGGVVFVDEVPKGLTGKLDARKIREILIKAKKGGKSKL
Sequence of Thyrotropin receptor (Homo sapiens) (P16473 whole entry, looked up): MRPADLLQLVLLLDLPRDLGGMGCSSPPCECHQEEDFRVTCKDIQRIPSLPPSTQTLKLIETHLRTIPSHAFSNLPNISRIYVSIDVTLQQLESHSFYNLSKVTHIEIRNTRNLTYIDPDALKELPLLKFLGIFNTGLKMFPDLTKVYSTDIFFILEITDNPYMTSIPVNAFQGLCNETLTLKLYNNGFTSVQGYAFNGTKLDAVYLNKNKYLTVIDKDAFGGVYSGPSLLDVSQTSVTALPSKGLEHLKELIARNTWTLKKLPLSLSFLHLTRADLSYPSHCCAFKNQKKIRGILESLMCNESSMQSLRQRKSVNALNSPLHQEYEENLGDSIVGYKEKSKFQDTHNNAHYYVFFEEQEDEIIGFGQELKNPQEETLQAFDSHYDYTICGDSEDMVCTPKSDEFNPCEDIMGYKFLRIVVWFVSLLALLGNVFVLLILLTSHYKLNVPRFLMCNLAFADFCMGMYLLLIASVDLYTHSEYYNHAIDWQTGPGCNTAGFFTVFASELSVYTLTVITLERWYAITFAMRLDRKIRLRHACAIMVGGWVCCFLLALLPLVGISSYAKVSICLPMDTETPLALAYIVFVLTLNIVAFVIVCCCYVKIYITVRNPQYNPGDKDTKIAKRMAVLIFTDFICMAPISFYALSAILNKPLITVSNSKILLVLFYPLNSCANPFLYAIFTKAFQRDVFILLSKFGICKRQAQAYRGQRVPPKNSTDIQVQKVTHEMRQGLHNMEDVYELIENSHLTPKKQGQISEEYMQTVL

CC(CN=Cc1ccccc1O)N=Cc1ccccc1O (stereo not given)
Potency [1]: inactive | Potency [2]: inactive | Potency [3]: inactive | Potency [4]: inactive | Potency [5]: inactive | Potency [6]: inactive | Potency [7]: inactive | Potency [8]: inactive | outcome [9]: inactive | Potency [10]: inactive | Potency [11]: inactive | Potency [12]: inactive | Potency [13]: inactive

O=C(c1ccco1)N1CCNCC1
Potency [1]: inactive | Potency [2]: inactive | Potency [3]: inactive | Potency [4]: inactive | Potency [5]: inactive | Potency [14]: inactive | Potency [15]: inactive | Potency [16]: inactive | outcome [9]: inactive | Potency [17]: inactive | Potency [18]: inactive | activity change, positive = activation [19]: 3.89% [at 42.5 µM] | Potency [10]: inactive | Potency [11]: inactive | Potency [12]: inactive

O=C1C=CCCC1
Potency [1]: inactive | Potency [2]: inactive | Potency [3]: inactive | Potency [4]: inactive | Potency [5]: inactive | Potency [16]: inactive | Potency [7]: inactive | Potency [8]: inactive | outcome [9]: inactive | Potency [17]: inactive | outcome [20]: inactive | Potency [10]: inactive | Potency [11]: inactive | Potency [12]: inactive | Potency [13]: inactive

CC(C)C[C@H](NC(=O)[C@H](Cc1ccccc1)NC(=O)c1cnccn1)B(O)O
Potency [1]: inactive | Potency [2]: 298 nM (active) | Potency [3]: 266 nM (active) | Potency [4]: 37.6 nM (active) | Potency [5]: inactive | Potency [14]: 18.8 nM (active) | Potency [15]: inactive | Potency [16]: inactive | Potency [7]: 21.3 nM (active) | outcome [9]: inactive | Potency [18]: 23.7 nM (active) | activity change, positive = activation [19]: -63.1% [at 42.5 µM] | Potency [10]: 37.9 nM (active) | Potency [11]: inactive | Potency [12]: 21.3 nM (active) | Potency [13]: 37.9 nM (active)

CO[C@@H]1[C@@H](O[C@@H]2O[C@H](C)[C@@H](O[C@H]3C[C@@](C)(O)[C@@H](O)[C@H](C)O3)[C@H](N(C)C)[C@H]2O)[C@@H](CC=O)C[C@@H](C)[C@@H](O[C@@H]2CC[C@H](N(C)C)[C@@H](C)O2)/C=C/C=C/C[C@@H](C)OC(=O)C[C@H]1OC(C)=O
Potency [1]: inactive | Potency [2]: inactive | Potency [3]: inactive | Potency [4]: inactive | Potency [5]: inactive | Potency [6]: inactive | Potency [8]: inactive | Potency [17]: inactive | Potency [10]: inactive | Potency [11]: inactive | Potency [12]: inactive | Potency [13]: inactive

O=C1CCCN1CCO
Potency [1]: inactive | Potency [2]: inactive | Potency [3]: inactive | Potency [4]: inactive | Potency [5]: inactive | Potency [16]: inactive | Potency [7]: 21900 nM (active) | Potency [8]: inactive | Potency [17]: inactive | Potency [10]: inactive | Potency [11]: inactive | Potency [12]: inactive | Potency [13]: inactive

S=c1[nH][nH]c(=S)s1
Potency [1]: 11200 nM (active) | Potency [2]: inactive | Potency [3]: inactive | Potency [4]: inactive | Potency [5]: inactive | Potency [6]: inactive | Potency [16]: inactive | Potency [7]: inactive | outcome [9]: inactive | Potency [17]: inactive | outcome [20]: inactive | Potency [11]: inactive | Potency [12]: inactive | Potency [13]: inactive

[O-][n+]1ccc(Cl)cc1
Potency [1]: inactive | Potency [2]: inactive | Potency [3]: inactive | Potency [4]: inactive | Potency [5]: inactive | Potency [6]: inactive | Potency [7]: inactive | outcome [9]: inactive | Potency [17]: inactive | outcome [20]: inactive | Potency [10]: inactive | Potency [11]: inactive | Potency [12]: inactive

c1ccc(-c2ccc(-c3ccccc3)cc2)cc1
Potency [1]: 820 nM (active) | viability change, negative = cytotoxic [2]: 4.23% [at 19 µM] | activity change, negative = cytotoxicity [3]: -2.21% [at 19 µM] | activity, negative = inhibition [4]: 139% [at 19 µM] | Potency [5]: 3530 nM (active) | viability change, negative = cytotoxic [6]: 3.19% [at 19 µM] | activation (H2AX phosphorylation) [8]: -0.824% [at 31.6 µM] | activation [9]: -1.07% [at 15.8 µM] | activity change, negative = cytotoxicity [17]: -0.782% [at 31.6 µM] | activity change, negative = cytotoxicity [20]: 1.53% [at 15.8 µM] | activity change, negative = cytotoxic [10]: 0.807% [at 15.8 µM] | cytotoxicity [11]: -5.7% [at 15.8 µM] | activity change, negative = cytotoxic [12]: 3.84% [at 15.8 µM] | cytotoxicity increase [13]: -4.32% [at 15.8 µM]
